SMILES strings stand for the structures. Inconclusive results are not listed. Calls of active or inactive are those of the source. How the source made its calls: active means hit-call score of the fitted dose curve at least 0.9, where 1 is the maximum; inconclusive means response in the unintended direction; inactive means score below 0.9.

This assay can be described thus: TOX21_TRB_BLA_Agonist_Followup_viability: Viability Assessment in the Tox21 Thyroid Hormone Receptor beta Agonism Beta-lactamase (BLA) Follow-Up Assay (AID 2283956). From the text:
The GeneBLAzer TRb-UAS-bla HEK293T assay kit for human TRb (ThermoFisherScientific Catalog No. K1684) was used as a secondary assay for specificity (TRb-bla). This assay contained the ligand-binding domain (LBD) of the human TRb fused to the DNA-binding domain of GAL4 stably integrated in the GeneBLAzer UAS-bla HEK293Tcell line. The reporter gene, b-lactamase, is under the transcriptional control of a UAS that binds the GAL4 DNA-binding domain. A cell viability assay was run in parallel for these cells as well using the CellTiter-Glo viability assay kit.TOX21_TRB_BLA_Agonist_Followup_viability is a component of the TOX21_TRB_BLA_Agonist_Followup assay. This component measures cell viability using the CellTiter-Glo Luciferase-coupled ATP quantitation.The assay component endpoint TOX21_TRB_BLA_Agonist_Followup_viability was analyzed with bidirectional fitting relation to DMSO as the negative control and baseline of activity. Using a type of viability reporter, loss-of-signal activity can be used to understand changes in viability. To generalize the intended target to other relatable targets, this assay endpoint is annotated to cell cycle, where the subfamily is cytotoxicity.
Cell Media Required: Growth (90% DMEM/F-12, 10% Fetal Bovine Calf Serum, 100U/ml Penicillin, 100 ug/ml Streptomycin), Assay (10ng/mL sodium selenite, 10 ug/mL humanapo-transferrin, 10 uM ethanolamine, 10 ug/mL insulin, 500 ug/mL bovine serum albumin (BSA))Assay Protocol: TRb-bla cells were dispensed at 3,000 cells/well in 5 uL of the assay medium containing phenol red-free DMEM with 2% charcoal-stripped FBS in 1,536-well black-wall/clear-bottom plates using an FRD. After 5-h incubation at 37C/5% CO2 for cell attachment to the well bottom, 23nL of follow-up compounds dissolved in DMSO, 11 concentrations in triplicate, and the positive control (T3; agonist format) were transferred to the assay plates using a Pintool station. The assay plates were incubated at 37C/5% CO2 for 18h. One microliter LiveBLAzer FRET-B/G CCF4-AM substrate was added to each well using an FRD. After 2-h incubation at room temperature, the fluorescence intensity was measured using an Envision plate reader. Data were expressed as the ratio of 460:530nm. The cytotoxicity of the compounds was measured in the same plates by adding 4 uL of CellTiter-Glo reagent to each well and incubating the plates at room temperature for 30 min. The luminescence intensity was measured using a ViewLux plate reader.For the luciferase reporter gene assay, 5 uL/well (agonist format) and 4 uL/well (antagonist format) ONE-Glo reagent (Promega Corporation) was added using an FRD and after 30-min incubation at room temperature, the luminescence intensity was measured using a ViewLux plate reader. Data were expressed as relative fluorescence units (cell viability assay) and relative luminescence units (luciferase reporter assay).
As to `CCCCCCCCCCC`, the compound was called inactive.
The value for `C[C@]12CC[C@H]3C(=CCc4cc(O)ccc43)[C@@H]1CCC2=O` was “inactive”; that for `CC1=C(/C=C/C(C)=C/C=C/C(C)=C\C(=O)O)C(C)(C)CCC1` was “inactive”; that for `O=c1[nH]cnc2c1ncn2[C@H]1CC[C@@H](CO)O1` was “inactive”.
Consider `Oc1ccccc1`, for which the call was inactive.
`Nc1ncn([C@H]2C[C@H](O)[C@@H](CO)O2)c(=O)n1`: the compound was classed as inactive.
Consider `N[C@@H](Cc1ccc(Oc2cc(I)c(O)c(I)c2)c(I)c1)C(=O)O`, for which the result was inactive.
The value for `OCCCCC(O)CO` (stereo not given) was “inactive”; that for `CC1=C(/C=C/C(C)=C/C=C/C(C)=C/C(=O)O)C(C)(C)CCC1` was “inactive”; that for `NC(CO)(CO)CO` was “inactive”.
The value for `NCC(=O)CCC(=O)O` was “inactive”; that for `COc1ccc(OC)c([C@@H](O)[C@H](C)N)c1` was “inactive”; that for `C=C(c1ccc(C(=O)O)cc1)c1cc2c(cc1C)C(C)(C)CCC2(C)C` was “inactive”.
For the compound `CC(=O)OCCC(C)CC(C)(C)C` (stereo not given), the result was inactive.
Take `CC(C)(C)c1cc(C(C)(C)C)c(O)c(C(C)(C)C)c1`: the call was inactive.
Regarding `CC(=O)Nc1ccc(C(=O)CCl)cc1`, the result was inactive.
As for `CCNc1nc(N)nc(Cl)n1`, the call was inactive.
For `Cc1cc(C)nc(NS(=O)(=O)c2ccc(N)cc2)n1`, the result was inactive.
Regarding `C[Si](C)O[Si](C)(C)O[Si](C)(C)O[Si](C)C`, the call was inactive.
Take `O=C(O)Cc1cc(I)c(Oc2ccc(O)c(I)c2)c(I)c1`: the compound was classed as inactive.
On to `CC(C)CCCCCCCOC(=O)c1ccccc1C(=O)OCCCCCCCC(C)C`, for which the outcome was inactive.
To `COc1cc(C)c(/C=C/C(C)=C/C=C/C(C)=C/C(=O)O)c(C)c1C` belongs “inactive”; to `N[C@@H](Cc1cc(I)c(Oc2cc(I)c(O)c(I)c2)c(I)c1)C(=O)O`, “inactive”; to `O=C(O)Cc1cc(I)c(Oc2cc(I)c(O)c(I)c2)c(I)c1`, “inactive”.
`CC(C)CC(=O)O`: the compound was called inactive.
Regarding `O=C(O)CCCCCCNC1c2ccccc2CCc2ccccc21`, the call was inactive.
In the case of `CCCCCCC(O)CO` (stereo not given), the outcome was inactive.
The value for `Nc1ccc(S(N)(=O)=O)cc1` was “inactive”.
On to `CCC(C)c1cc(C(C)(C)C)c(O)c(C(C)(C)C)c1` (stereo not given), for which the result was inactive.
Turning to `CC(CCO)CCCC(C)(C)O` (stereo not given), the compound was classed as inactive.
On to `C=C(NC(=O)C(=C)NC(=O)c1csc(C2=NC3c4csc(n4)C4NC(=O)c5csc(n5)C(C(C)(O)C(C)O)NC(=O)C5CSC(=N5)/C(=C/C)NC(=O)C(C(C)O)NC(=O)c5csc(n5)C3(CC2)NC(=O)C(C)NC(=O)C(=C)NC(=O)C(C)NC(=O)C(C(C)CC)NC2C=Cc3c(C(C)O)cc(nc3C2O)C(=O)OC4C)n1)C(N)=O` (stereo not given), for which the outcome was inactive.
To `CCCCCCC(C)O` (stereo not given) belongs “inactive”; to `O=Cc1ccccc1S(=O)(=O)O`, “inactive”; to `Nc1ccc(S(=O)(=O)Nc2nccs2)cc1`, “inactive”.
The value for `CC1=C(/C=C/C(C)=C\C=C\C(C)=C\C(=O)O)C(C)(C)CCC1` was “inactive”; that for `CC(C)=CCC/C(C)=C\CO` was “inactive”.
Regarding `COC(=O)c1ccc(I)cc1S(=O)(=O)NC(=O)Nc1nc(C)nc(OC)n1`, the result was inactive.
Consider `CSCC[C@H](NC(=O)[C@H](Cc1ccc(OS(=O)(=O)O)cc1)NC(=O)[C@@H](N)CC(=O)O)C(=O)NCC(=O)N[C@@H](Cc1c[nH]c2ccccc12)C(=O)N[C@@H](CCSC)C(=O)N[C@@H](CC(=O)O)C(=O)N[C@@H](Cc1ccccc1)C(N)=O`, for which the compound was called inactive.
For `CNC(=O)ON=C(CSC)C(C)(C)C`, the result was inactive.
In the case of `CC(C)(C)CC(C)(C)c1ccc(O)c(Cc2ccc(Cl)cc2Cl)c1`, the compound was called inactive.

The record behind these values is PubChem BioAssay (EPA / NIEHS).
